Experimental data: PubChem BioAssay (Tox21)
Results filed as inconclusive are left out. Calls of active or inactive are those of the source. Unless noted, calls follow the shape of the full dose curve.

Experiments:
[1] = molecular target: 5-hydroxytryptamine receptor 2A (Homo sapiens) (UniProt P28223); test: 5-hydroxytryptamine receptor 2A (HTR2A) small molecule antagonists, cell-based qHTS assay (AID 1963586); also: nearly all actives have a fitted effect of over 45% in size; also: potency is read from the fitted curve at half-maximal effect
Procedure, shortened: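 Antagonist-mode intracellular calcium assay: DOI (4 nM) added after 5 min compound pre-incubation at room temperature to dye-loaded HTR2A-CHO cells. Fluorescence followed for 3 min, sampled every second.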

[2] = molecular target: 5-hydroxytryptamine receptor 2A (Homo sapiens) (UniProt P28223); test: 5-hydroxytryptamine receptor 2A (HTR2A) small molecule agonists, cell-based qHTS assay (AID 1963587); also: nearly all actives have a fitted effect of over 30% in size
Procedure, shortened: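 CHO cells stably expressing human HTR2A, plated 18 h, loaded with calcium dye 1 h at 37 C. Agonist mode: compounds added and intracellular calcium fluorescence recorded kinetically for 2 min at 1 sec intervals.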

[3] = molecular target: Muscarinic acetylcholine receptor M1 (Homo sapiens) (UniProt P11229); test: Cholinergic receptor muscarinic 1 (CHRM1) small molecule antagonists, cell-based qHTS assay (AID 1963588); also: nearly all actives have a fitted effect of over 40% in size; also: potency is read from the fitted curve at half-maximal effect
Procedure, shortened: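 CHRM1-CHO calcium-flux assay, antagonist mode. Cells were seeded 18 h, dye-loaded 1 h at 37 C and given compound for 5 min at RT, then acetylcholine was added at 50nM. FDSS fluorescence was read 3 min; 15 concentrations, three runs.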

[4] = molecular target: Beta-2 adrenergic receptor (Homo sapiens) (UniProt P07550); test: Adrenergic beta2 receptor (ADRB2) small molecule antagonists, cell-based qHTS assay (AID 1963592); also: nearly all actives have a fitted effect of over 50% in size; also: potency is read from the fitted curve at half-maximal effect
Procedure, shortened: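 Cells (CHO, stable ADRB2 overexpression) incubated 18-20hr at 37C; compounds added from DMSO; agonist mix (1nM isoproterenol, 100uM IBMX, 25uM Ro-20-1724) added; 0.5hr RT; d2-cAMP and anti-cAMP-cryptate added; 1hr RT; 665/615 nm read.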

[5] = molecular target: Beta-2 adrenergic receptor (Homo sapiens) (UniProt P07550); test: Adrenergic beta2 receptor (ADRB2) small molecule agonists, cell-based qHTS assay (AID 1963593);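 also: CHO cells stably overexpressing human ADRB2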
Procedure, shortened: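 CHO cells stably over-expressing ADRB2 were plated overnight at 37C, then dosed with compounds plus a stimulation mix containing 100uM IBMX and 25uM Ro-20-1724 for 0.5hr at room temperature. cAMP was measured by HTRF competition, 1hr.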

[6] = molecular target: D(2) dopamine receptor (Homo sapiens) (UniProt P14416); test: Dopamine D2 receptor (DRD2) small molecule antagonists, cell-based qHTS assay (AID 1963595; active = well fitted inhibition curve with a large enough effect in the signal ratio in the repeat runs, with a control signal flat; the % refers to the signal ratio; also: potency is read from the fitted curve at half-maximal effect)
Procedure, shortened: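 Stable D2 receptor HEK293 line, 24 h after seeding. Compound preincubated 10 min, then quinpirole (12 nM) with forskolin analogue NKH477 (200 nM), 30 min, room temperature. Detection by time-resolved FRET of cAMP.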

[7] = molecular target: KiSS-1 receptor (Homo sapiens) (UniProt Q969F8); test: Human kisspeptin (KISS1R) small molecule agonists, calcium flux assay in KISS1R-HEK293 cells (AID 1920064; active = well fitted activation curve with a large enough effect in the repeat runs)
Procedure, shortened: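 Stable human KISS1R HEK293 line; 18 h plating, 37 C/5% CO2; calcium dye 1 h 37 C; compound pin transfer; kinetic fluorescence Ex/Em 480/540, 3 min.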

[8] = G protein-coupled receptor (GPCR) small molecule agonists, calcium flux assay: HEK293 wild type cell line counter screen (AID 1920065)
Procedure, shortened: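 Kinetic fluorescence at Ex/Em 480/540, recorded every second over 3 min, served as the read-out after compound addition. Each compound was tested at 15 concentrations in triplicate on cells pre-loaded with calcium dye for 1 h.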

[9] = p53 small molecule agonists, cell-based qHTS assay with human liver microsomes (AID 1963577); also: potency is read from the fitted curve at half-maximal effect
Procedure, shortened: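 Fluorescence of the beta-lactamase reporter in p53RE-bla cells, detected with LiveBLAzer substrate (2 h, room temperature, dark), served as the read-out after 16 h compound exposure at 37 C with human liver microsomes and NADPH, each 0.5 mg/mL final.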

[10] = p53 small molecule agonists, cell-based qHTS assay with rat liver microsomes (AID 1963578)
Procedure, shortened: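 Cells carrying a p53 response element–beta-lactamase reporter were plated and rested 5 h, then dosed with compound in DMSO plus rat liver microsomes and NADPH, each at 0.5 mg/mL final. After 16 h at 37 C, LiveBLAzer substrate was added for 2 h.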

[11] = p53 small molecule agonists, cell-based qHTS assay with human liver microsomes: qHTS cell viability counter screen (AID 1963579); also: nearly all actives have a fitted effect of over 45% in size; also: potency is read from the fitted curve at half-maximal effect
Procedure, shortened: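 Cytotoxicity counter screen: p53RE-bla, 4,000 cells/well; 5 h settle, 37 C/5% CO2; cpd + HLM 0.5 mg/mL + NADPH 0.5 mg/mL (final); 16 h, 37 C; CellTiter-Glo, 30 min RT, luminescence.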

[12] = molecular target: D(2) dopamine receptor (Homo sapiens) (UniProt P14416); test: Dopamine D2 receptor (DRD2) small molecule agonists, cell-based qHTS assay (AID 1963594); also: nearly all actives have a fitted effect of over 35% in size; also: potency is read from the fitted curve at half-maximal effect
Procedure, shortened: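 HEK293 cells stably expressing human DRD2, pre-treated with PDE inhibitor Ro20-1724 (0.1 mM final) and compound 10 min at room temperature, then stimulated with NKH477 (200nM […]) for 30 min. cAMP read by HTRF (665/620 nm).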

[13] = molecular target: Gonadotropin-releasing hormone receptor (Homo sapiens) (UniProt P30968); test: Human gonadotropin-releasing hormone receptor (GnRHR) small molecule agonists, calcium flux assay in GnRHR-HEK293 cells (AID 1920063); also: nearly all actives have a fitted effect of over 35% in size
Procedure, shortened: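 GnRHR-HEK293, 1500 cells/well, 18 h 37 C/5% CO2; Ca dye 1 h 37 C; cpd pinned (DMSO), agonist mode; kinetic FL 480/540, 3 min, 1 s reads; 15 conc, n=3.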

[14] = p53 small molecule agonists, cell-based qHTS assay: qHTS cell viability counter screen (AID 1963581); also: nearly all actives have a fitted effect of over 45% in size
Procedure, shortened: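 HCT-116 p53RE-bla cells, 4,000/well, plated 5 h before compound pin transfer; 16 h at 37 C; bla substrate 2 h RT; then CellTiter-Glo, 30 min RT, luminescence.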

[15] = p53 small molecule agonists, cell-based qHTS assay (AID 1963582; active = well fitted activation curve with a large enough effect in the signal ratio in the repeat runs, not every such curve was filed as active; the % refers to the signal ratio; also: potency is read from the fitted curve at half-maximal effect)
Procedure, shortened: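 Reporter line: p53RE-bla. Pre-incubation 5 h, 37 C, 5% CO2; compound (DMSO, pin tool) 16 h, 37 C; B/G FRET substrate 2 h RT; fluorescence intensity read.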

[16] = cAMP Responsive Elements (CRE) small molecule agonists, cell-based qHTS assay (AID 1963590)
Procedure, shortened: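 HEK 293T CRE-bla, 2,000 cells/well, 18 h preincubation 37 C/5% CO2; cpds (DMSO) pinned, 3 h; LiveBLAzer B/G FRET substrate, 2 h RT.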

[17] = cAMP Responsive Elements (CRE) small molecule antagonists, cell-based qHTS assay (AID 1963591; active = well fitted inhibition curve with a large enough effect in the signal ratio in the repeat runs, not every such curve was filed as active; the % refers to the signal ratio)
Procedure, shortened: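 Beta-lactamase reporter read by FRET substrate (LiveBLAzer B/G) after 2 h at room temperature. CRE-bla HEK293T cells had received compound plus 0.25 uM (final) NKH477 for 3 h at 37 °C.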

[18] = molecular target: Muscarinic acetylcholine receptor M1 (Homo sapiens) (UniProt P11229); test: Cholinergic receptor muscarinic 1 (CHRM1) small molecule agonists, cell-based qHTS assay (AID 1963589); also: nearly all actives have a fitted effect of over 35% in size
Procedure, shortened: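 Human M1 in stable CHO line; 18 h plating, 1 h dye load 37 C; cpd added (agonist mode); Ca2+ fluorescence kinetic read, 1 s intervals; 15 conc, 3 runs.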

[19] = p53 small molecule agonists, cell-based qHTS assay with rat liver microsomes: qHTS cell viability counter screen (AID 1963580); also: nearly all actives have a fitted effect of over 45% in size
Procedure, shortened: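 p53RE-bla HCT-116 cells were exposed 16 h at 37 C to compounds with rat liver microsomes (0.5 mg/mL) and NADPH (0.5 mg/mL). Viability was measured in the same wells as ATP content by CellTiter-Glo luminescence.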

Measured: Potency

KiSS-1 receptor (Homo sapiens), sequence (Q969F8 whole entry, looked up): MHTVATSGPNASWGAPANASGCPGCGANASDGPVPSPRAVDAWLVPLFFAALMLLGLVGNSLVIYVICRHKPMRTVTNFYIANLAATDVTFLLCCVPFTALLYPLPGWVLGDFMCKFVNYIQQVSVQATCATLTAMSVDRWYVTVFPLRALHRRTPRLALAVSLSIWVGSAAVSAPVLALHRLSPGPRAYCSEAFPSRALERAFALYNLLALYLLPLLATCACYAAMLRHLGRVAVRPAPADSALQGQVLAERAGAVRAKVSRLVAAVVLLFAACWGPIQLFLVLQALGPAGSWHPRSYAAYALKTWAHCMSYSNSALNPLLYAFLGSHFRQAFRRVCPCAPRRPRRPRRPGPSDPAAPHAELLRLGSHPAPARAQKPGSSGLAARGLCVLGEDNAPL
Muscarinic acetylcholine receptor M1 (Homo sapiens), sequence (P11229 whole entry, looked up): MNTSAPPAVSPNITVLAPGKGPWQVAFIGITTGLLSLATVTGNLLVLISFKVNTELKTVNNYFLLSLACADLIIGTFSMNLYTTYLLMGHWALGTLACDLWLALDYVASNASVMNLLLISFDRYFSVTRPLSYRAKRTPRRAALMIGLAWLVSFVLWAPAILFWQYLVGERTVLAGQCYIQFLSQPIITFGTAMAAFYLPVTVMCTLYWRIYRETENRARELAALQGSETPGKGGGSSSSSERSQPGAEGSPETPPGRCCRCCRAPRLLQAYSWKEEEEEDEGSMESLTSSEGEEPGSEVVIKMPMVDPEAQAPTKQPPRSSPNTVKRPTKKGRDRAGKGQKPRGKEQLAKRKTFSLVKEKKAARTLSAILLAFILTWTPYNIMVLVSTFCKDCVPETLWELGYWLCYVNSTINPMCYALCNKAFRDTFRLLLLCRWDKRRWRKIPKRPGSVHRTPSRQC
Beta-2 adrenergic receptor (Homo sapiens), sequence (P07550 whole entry, looked up): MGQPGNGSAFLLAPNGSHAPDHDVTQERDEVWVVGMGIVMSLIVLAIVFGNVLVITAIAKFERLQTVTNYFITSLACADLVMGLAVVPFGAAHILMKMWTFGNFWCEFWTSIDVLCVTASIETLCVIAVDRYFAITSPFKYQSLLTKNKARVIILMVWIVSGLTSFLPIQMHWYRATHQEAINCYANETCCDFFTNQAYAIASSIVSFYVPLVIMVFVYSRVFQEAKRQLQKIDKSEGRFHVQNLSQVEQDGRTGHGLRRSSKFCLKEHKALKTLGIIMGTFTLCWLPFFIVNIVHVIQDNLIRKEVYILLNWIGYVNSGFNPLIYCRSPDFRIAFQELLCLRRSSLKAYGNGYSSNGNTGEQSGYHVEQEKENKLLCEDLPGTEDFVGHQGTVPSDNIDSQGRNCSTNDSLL
5-hydroxytryptamine receptor 2A (Homo sapiens), sequence (P28223 whole entry, looked up): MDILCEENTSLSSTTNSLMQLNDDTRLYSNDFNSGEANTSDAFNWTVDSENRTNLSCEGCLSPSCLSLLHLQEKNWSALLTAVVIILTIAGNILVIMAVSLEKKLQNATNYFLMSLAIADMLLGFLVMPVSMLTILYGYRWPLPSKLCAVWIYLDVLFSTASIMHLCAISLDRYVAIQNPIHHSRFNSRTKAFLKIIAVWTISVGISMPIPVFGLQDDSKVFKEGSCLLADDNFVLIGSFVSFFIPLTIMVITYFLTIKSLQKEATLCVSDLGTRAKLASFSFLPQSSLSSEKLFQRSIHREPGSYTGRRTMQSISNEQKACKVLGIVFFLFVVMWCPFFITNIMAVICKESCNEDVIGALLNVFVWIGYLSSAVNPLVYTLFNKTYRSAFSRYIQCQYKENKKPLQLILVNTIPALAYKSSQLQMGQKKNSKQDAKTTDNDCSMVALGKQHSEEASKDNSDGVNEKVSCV
D(2) dopamine receptor (Homo sapiens), sequence (P14416 whole entry, looked up): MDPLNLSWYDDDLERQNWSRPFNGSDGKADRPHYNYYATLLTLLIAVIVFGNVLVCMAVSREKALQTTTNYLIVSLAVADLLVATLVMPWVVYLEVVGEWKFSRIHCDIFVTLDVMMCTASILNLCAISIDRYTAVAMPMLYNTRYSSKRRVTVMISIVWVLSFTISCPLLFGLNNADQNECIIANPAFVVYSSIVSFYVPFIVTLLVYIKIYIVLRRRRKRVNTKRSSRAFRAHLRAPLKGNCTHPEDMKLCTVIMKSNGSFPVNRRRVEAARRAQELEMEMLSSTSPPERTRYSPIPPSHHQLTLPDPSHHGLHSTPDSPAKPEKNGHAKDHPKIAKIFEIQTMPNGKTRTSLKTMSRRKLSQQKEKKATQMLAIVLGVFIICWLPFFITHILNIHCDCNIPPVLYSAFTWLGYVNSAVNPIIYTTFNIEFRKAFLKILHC
Gonadotropin-releasing hormone receptor (Homo sapiens), sequence (P30968 whole entry, looked up): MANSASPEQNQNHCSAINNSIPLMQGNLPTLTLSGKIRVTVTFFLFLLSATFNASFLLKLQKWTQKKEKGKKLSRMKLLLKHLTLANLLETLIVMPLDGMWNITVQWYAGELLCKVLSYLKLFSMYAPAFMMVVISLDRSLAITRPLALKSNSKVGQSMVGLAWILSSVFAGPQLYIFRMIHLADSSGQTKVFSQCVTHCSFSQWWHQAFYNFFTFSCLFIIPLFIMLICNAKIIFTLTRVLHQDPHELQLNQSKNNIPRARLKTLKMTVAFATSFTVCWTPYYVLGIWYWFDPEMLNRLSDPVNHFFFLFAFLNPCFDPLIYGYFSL

CCCCCCCC1CCC(=O)O1 (stereo unspecified)
inactive: [1] | [2] | [3] | [4] | [5] | [6]

CC(C)(C)c1csc(-c2cc3cc(OCc4ccccc4CC(=O)O)ccc3o2)n1
active: [11] 45.8 µM
inactive: [7] | [8] | [9] | [10] | [1] | [12] | [6]

ClC(Cl)Cl
not listed: [1] | [2] | [3] | [5] | [7] | [12] | [18] | [19]
inactive: all other assays above

COc1cc(Cc2cnc(N)nc2N)cc(OC)c1OC
not listed: [4] | [9] | [10] | [11] | [13] | [19]
inactive: all other assays above

CCN(CC)CCCC(C)Nc1c2ccc(Cl)cc2nc2ccc(OC)cc12 (stereo unspecified)
inactive: [7] | [8] | [11] | [14]
active: [15] 19.9 µM

COc1c2occc2cc2ccc(=O)oc12
inactive: [7] | [8] | [14] | [15] | [16] | [17] | [4] | [5] | [12] | [6]

O=[N+]([O-])c1cc([N+](=O)[O-])c2ccc(S(=O)(=O)O)cc2c1O
inactive: [8] | [11] | [19] | [14]

CC(C)(C(=O)O)c1ccc(C(O)CCCN2CCC(C(O)(c3ccccc3)c3ccccc3)CC2)cc1 (stereo unspecified)
inactive: [7] | [8] | [14] | [15] | [16] | [17] | [4] | [12] | [6]

Cc1ccc(O)c([C@H](CCN(C(C)C)C(C)C)c2ccccc2)c1
active: [3] 0.0326 µM
not listed: [2] | [4] | [7] | [9] | [14]
inactive: all other assays above

COc1cc([C@@H]2c3cc4c(cc3[C@@H](O[C@@H]3O[C@@H]5CO[C@@H](C)O[C@H]5[C@H](O)[C@H]3O)[C@H]3COC(=O)[C@H]23)OCO4)cc(OC)c1O
inactive: [7] | [8] | [10] | [14] | [16] | [4] | [12] | [6]
active: [15] 1.14 µM

CN1CCC(N(Cc2cccs2)c2ccccc2)CC1
inactive: [13] | [8] | [11] | [14] | [2] | [18] | [16] | [17] | [4]
active: [1] 0.365 µM

CO[C@]1(NC(=O)CSC(F)F)C(=O)N2C(C(=O)O)=C(CSc3nnnn3CCO)CO[C@H]21
not listed: [9] | [13] | [17]
inactive: all other assays above

C1CCC2=NCCCN2CC1
not listed: [4] | [5] | [13] | [17]
inactive: all other assays above

COc1cc2nc(N3CCN(C(=O)C4COc5ccccc5O4)CC3)nc(N)c2cc1OC (stereo unspecified)
inactive: [7] | [8] | [9] | [10] | [19] | [14] | [15] | [16] | [6]
active: [4] 26.6 µM

Nc1ccc(N)c([N+](=O)[O-])c1
inactive: [1] | [3] | [18]

S=P(N1CC1)(N1CC1)N1CC1
active: [9] 34.1 µM
inactive: [7] | [8] | [11] | [19] | [14] | [15] | [1] | [3] | [16] | [12]

CN[C@H]1CC[C@@H](c2ccc(Cl)c(Cl)c2)c2ccccc21
inactive: [7] | [8] | [11] | [19] | [14] | [15] | [17] | [4] | [12]
active: [6] 15 µM

CNCC[C@H](Oc1cccc2ccccc12)c1cccs1
not listed: [1] | [2] | [3] | [4] | [5] | [12] | [13] | [15]
inactive: all other assays above

N/C(=N\N=C\c1ccc(Cl)cc1)N/N=C/c1ccc(Cl)cc1
not listed: [6] | [9] | [11] | [13] | [16] | [17]
inactive: all other assays above

CCCCCCCCCO
active: [12] 43.3 µM
not listed: [3] | [9] | [10] | [11] | [13] | [19]
inactive: all other assays above
